# Measured values from the supplement of paper PMC6555819.
# Columns and labels:
# Assay in all cases: PBM binding z-score (relative to random genomic background probes); higher = stronger binding; sequences stand for … in GC…GCGATTGACAGCGTAGAATGAAGG
# [1] = test system: FXR:RXRa (NR concentration 270 nM, RXRa partner concentration 90 nM)
# Method in brief: (§1)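 Custom Agilent 4×180K protein-binding microarrays carried double-stranded probes. Their 34-nt variable regions held direct-repeat seeds, single-nucleotide variants, half-site ablations and random human genomic background sequences. Arrays were incubated 1 h with ligand-free nuclear receptor dimers in PBS pH 7.4, 2% milk, 0.02% Triton X-100, 1 mM DTT, 0.2 mg/mL BSA and 0.4 mg/ml salmon testes DNA. Antibodies against each partner (one per run) detected binding, and scanned fluorescence was regression-normalized. Binding z-scores use random background probes as reference.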
# [2] = test system: LXRa:RXRa (NR concentration 270 nM, RXRa partner concentration 90 nM)
# Method in brief: as §1
# [3] = test system: LXRa homodimer (NR concentration 270 nM)
# Method in brief: as §1
# [4] = test system: LXRb:RXRa (NR concentration 270 nM, RXRa partner concentration 90 nM)
# Method in brief: as §1
# [5] = test system: LXRb homodimer (NR concentration 270 nM)
# Method in brief: as §1
# [6] = test system: PPARa:RXRa (NR concentration 270 nM, RXRa partner concentration 90 nM)
# Method in brief: as §1
# [7] = test system: PPARg:RXRa (NR concentration 180 nM, RXRa partner concentration 90 nM)
# Method in brief: as §1
# [8] = test system: PPARg:RXRa 270nM:90nM, anti-RXR (NR concentration 270 nM, RXRa partner concentration 90 nM)
# Method in brief: as §1
# [9] = test system: PPARg:RXRa 30nM:10nM, anti-RXR (NR concentration 30 nM, RXRa partner concentration 10 nM)
# Method in brief: as §1
# [10] = test system: PPARg:RXRa 90nM:30nM, anti-RXR (NR concentration 90 nM, RXRa partner concentration 30 nM)
# Method in brief: as §1
# [11] = test system: PPARg:RXRa DBDmut IVT, anti-RXR (DBD mutation: RXRa K156A/R161A, NR concentration 270 nM, RXRa partner concentration 90 nM)
# Method in brief: as §1
# [12] = test system: PPARg:RXRa IVT, anti-PPARg (NR concentration 270 nM, RXRa partner concentration 90 nM)
# Method in brief: as §1
# [13] = test system: PPARg DBDmut:RXRa IVT, anti-PPARg (DBD mutation: PPARg1 K132A/R137A, NR concentration 270 nM, RXRa partner concentration 90 nM)
# Method in brief: as §1
# [14] = test system: PPARg DBDmut IVT, anti-PPARg (DBD mutation: PPARg1 K132A/R137A, NR concentration 270 nM)
# Method in brief: as §1
# [15] = test system: PPARg homodimer (NR concentration 180 nM)
# Method in brief: as §1
# [16] = test system: PXR:RXRa (NR concentration 270 nM, RXRa partner concentration 90 nM)
# Method in brief: as §1
# [17] = test system: PXR homodimer (NR concentration 270 nM)
# Method in brief: as §1
# [18] = test system: RARa homodimer (NR concentration 270 nM)
# Method in brief: as §1
# [19] = test system: RARb:RXRa (NR concentration 270 nM, RXRa partner concentration 90 nM)
# Method in brief: as §1
# [20] = test system: RARa:RXR (NR concentration 270 nM, RXRa partner concentration 90 nM)
# Method in brief: as §1
Sequence,PBM binding z-score [1],PBM binding z-score [2],PBM binding z-score [3],PBM binding z-score [4],PBM binding z-score [5],PBM binding z-score [6],PBM binding z-score [7],PBM binding z-score [8],PBM binding z-score [9],PBM binding z-score [10],PBM binding z-score [11],PBM binding z-score [12],PBM binding z-score [13],PBM binding z-score [14],PBM binding z-score [15],PBM binding z-score [16],PBM binding z-score [17],PBM binding z-score [18],PBM binding z-score [19],PBM binding z-score [20]
TCTAGTTGGTTACGGAGGTCACACACGACGGGTA,2.67,3.44,3.06,3.14,1.06,3.67,2.59,3.61,3.44,3.42,1.85,2.98,1.22,0.724,3.22,4.22,1.44,2.34,3.25,
TAGCCTAGGTCATTCAGGGGTCAGTATAGAAAGC,5.8,5.2,3.94,5.72,2.32,5.18,4.13,4.56,1.78,3.3,2.45,3.97,1.25,0.527,9.82,5.72,1.35,2.26,4.81,
CACACTAGGTCAAGAGGTCAAAGTCCGCTTCCCG,7.5,6.61,7.43,5.8,2.67,6.33,9.41,7.85,7.67,8.14,7.22,7.67,2.76,1.84,7.46,6.33,3.75,3.81,5.28,
CGTCCAAGGTCATAGGAGTTCAGTGAAGACAGAT,7.7,7.41,5.13,5.15,0.66,5.9,4.86,5.44,1.9,4.2,3.09,4,1.39,0.8,5.14,,10.9,2.08,5.31,5.59
GCTAGTAGGTCAGTAAAAGGTCACACACCGGTCG,4.98,5.45,5.31,5.01,1.21,5.55,7.3,6.72,4.43,6.42,7.2,7.29,3.2,3.78,6.95,5.97,1.43,2.9,5.4,
AATACAGGGTCACTAGGCCAGAGTGGGTACGAAT,5.94,5.03,0.964,3.77,0.863,5.69,8.11,6.63,3.08,5.4,3.88,5.89,2.29,2.32,2.94,,0.0148,0.459,4.03,4.01
ATCCAAAGGTCGAGGTGAGTATAGAGAAAGGGAA,4.69,4.08,0.242,3.36,0.755,4.91,4.74,4.86,1.7,3.57,0.646,2.87,1.42,1.42,1.71,2.84,0.536,1.18,4.43,
CTCGAAAGGTCGTGCTTAGGTGAGTATACCAAAC,4.83,3.99,0.372,3.46,0.121,4.98,2.86,4.3,1.12,2.98,1,1.93,0.335,0.228,2.19,,0.515,0.262,3.72,4.22
